Assay results as given in the supplement of paper PMC6555819.

Columns and labels:
Assay in all cases: PBM binding z-score (relative to random genomic background probes); higher = stronger binding; sequences stand for … in GC…GCGATTGACAGCGTAGAATGAAGG
[1] = tested on: RARb homodimer (NR concentration 270 nM)
Procedure, shortened: (§1)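 Scanned fluorescence from custom Agilent 4×180K protein-binding microarrays was regression-normalized. Binding z-scores use random background probes as reference. Ligand-free nuclear receptor dimers were incubated on the arrays for 1 h and detected with antibodies against each partner (one per run).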

[2] = tested on: RARg:RXRa (NR concentration 270 nM, RXRa partner concentration 90 nM)
Procedure, shortened: as §1

[3] = tested on: RARg homodimer (NR concentration 270 nM)
Procedure, shortened: as §1

[4] = tested on: RXRa DBDmut IVT, anti-RXR (DBD mutation: RXRa K156A/R161A, NR concentration 90 nM)
Procedure, shortened: as §1

[5] = tested on: RXRa homodimer (NR concentration 180 nM)
Procedure, shortened: as §1

[6] = tested on: THRa:RXRa (NR concentration 90 nM, RXRa partner concentration 90 nM)
Procedure, shortened: as §1

[7] = tested on: THRa homodimer (NR concentration 90 nM)
Procedure, shortened: as §1

[8] = tested on: VDR homodimer (NR concentration 270 nM)
Procedure, shortened: as §1

Sequence | PBM binding z-score [1] | PBM binding z-score [2] | PBM binding z-score [3] | PBM binding z-score [4] | PBM binding z-score [5] | PBM binding z-score [6] | PBM binding z-score [7] | PBM binding z-score [8]
CCGACTGGGGCAATGGTTACCATACTCAGTACGA | -0.241 | -0.0332 | 0.28 | -0.545 | 0.082 | -0.548 | -0.465 | -0.489
TAGCCTAGGTCAGATGGGGCCAGTATACGCTATA | 2.71 | 2.98 | 3.65 | -0.279 | 1.62 | 4.6 | 0.386 | 0.0236
CTCGAAAGGTCGTGCTCACGTGAGTATACCAAAC | 2.82 | 4.15 | 3.6 | 1.95 | 4.71 | 2.41 | -0.0324 | 1.06
ATTCCAAGGTGATCGTGAGGTCGTTGATACTAAC | 1.59 | 2.23 | 0.975 | 0.914 | 1.4 | 3.55 | 2.95 | 3.2
CCTAGTAGGTCAGGAGGTCACACACCGGATATGA | 5.24 | 7.25 | 6.37 | 1.03 | 7.18 | 3.91 | 2.34 | 3.13
CGTCAAAGATCAACTAAGGTAACGTAAAGCACGC | 0.577 | 0.743 | 0.647 | 0.338 | 0.921 | 4.69 | 1.79 | 0.342
TTACCAAGATGAAGGTCGTTGATCCCTCTGTAGA | 0.806 | 0.203 | 0.0937 | 0.4 | 0.993 | 0.726 | -0.149 | 0.756
TCATATAGGTAAATGCTAGGTAAAAGTCCGATCT | 0.193 | 0.567 | 0.36 | 1.76 | 0.806 | 0.9 | 0.258 | 0.409
CCCGAAAGGTCGGTTGAGGTGAGTATACGGATAA | 2.61 | 2.9 | 3 | 0.858 | 2.41 | 4.99 | 1.8 | 0.636
AGAACGATGGCACGCTGAGTTGATAGCAGAGTAG | -0.907 | -0.162 | -0.0451 | -0.483 | -0.397 | -0.632 | -1.01 | -0.128
CCTGCTAGGTCATGGTCAGCTCATCTACAGTATG | 3.46 | 3.88 | 4.57 | 1.95 | 2.65 | 3.24 | 1.26 | 0.458
CGTCCAAGGTCAAGGTCCGTGAAAGAGACTCGAA | 4.19 | 6.16 | 6.84 | 3.57 | 5.96 | 3.82 | 2.69 | 2.27
CGTCCAACGTCAGAGAGGTCAGTGAATGCCGAGT | 3.88 | 2.75 | 3.06 | 0.53 | 2.32 | 2.39 | 0.645 | 1.67
GCATATAGGTAATATAAGGTGAAAGTCCGATTGT | 0.859 | 0.463 | 0.731 | 0.683 | 1.07 | 4.5 | 2.32 | 0.0802
TCTAGTTGGTCACGGAGGTCACCCACGACGGGTA | 4.51 | 4.85 | 5.06 | 0.865 | 5.13 | 3.66 | 2.82 | 2.79
CATACAGGGTCAGCTAGGCCAGAGAAGGGACGGC | 3.35 | 4.63 | 5.1 | 1.74 | 4.46 | 2.99 | 0.568 | 1.67
CGTCAAAGTTCAAGGTAACGGAACAGAAAGCAGC | 3.7 | 5.46 | 6.41 | 4.07 | 4.74 | 2.84 | 1.14 | 2.84
ACTAGAAGGCCAAGTTTGGGTCACTCAAACAAAG | 2.88 | 3.27 | 2.36 | 0.0906 | 1.29 | 3 | 1.32 | 0.626
CCTTACCGGTCACTCCAGGTTATAGCATCGGAGT | 2.64 | 2.41 | 3.52 | 0.359 | 0.865 | 3.88 | 1.32 | 0.951
GCTTGTAGATCATGGTTAAGAAAGACTAAGCTAA | -0.707 | -0.198 | -0.267 | 0.0641 | -0.538 | -0.389 | -0.737 | -0.385
ATATGTAGGTTGTCGGGTCATTCAGTTTGCGCAT | 2.51 | 2.24 | 1.66 | 1.31 | 2.44 | 3.2 | 3.12 | 4.2
CAAACTAGGTCACCGGAAGGTCAATGTCCGCATG | 5.62 | 8.18 | 7.34 | 2.27 | 5.58 | 4.36 | 2.94 | 3.01
ATCGAAAGGTCGACGAGGTGAGTGTACACCGTTT | 3.22 | 4.45 | 4.1 | 1.71 | 4.92 | 3.71 | 1.21 | 1.52
ATAGACAGGTGAGTGAAGGTAACTCAGCTGGACG | 0.264 | 0.515 | 0.582 | -0.459 | 0.665 | 1.68 | -0.333 | -0.359
TCTTGTAGATCAATAGTGGTTAAGAAAGTGCGCT | -0.161 | -0.0273 | -0.193 | 0.933 | 0.198 | 0.0334 | -0.033 | 0.464
TCATATACGTAAATGCTAGGTGAAAGTCCGATCT | 0.562 | 0.251 | 0.209 | 1.77 | 0.598 | 0.97 | 0.696 | 0.147
GATACAGGGTCAGCTAGAGGCCCGAGTATGGAAA | 2.47 | 4.74 | 3.86 | 1.21 | 4.25 | 2.49 | 0.0608 | 0.402
TAGCCTAGGTCATGGGCCAGTAGACCACGCGAAC | 3.01 | 4.29 | 4.33 | -0.149 | 3.68 | 3.04 | 1.09 | 0.284
